Out of some 2,000 compounds screened, about 110 (5.5%) showed an effect of 50% or more. This excerpt belongs to a sample that is enriched for strong results.
Biological target: Genome polyprotein (dengue virus type 2) (UniProt P29990)

`O=Cc1ccc(N2CCC(C(=O)NCCc3cccc4ccccc34)CC2)cc1` was tested, and the inhibition (Thailand/16681/1984, Concentration 25.0 uM, Number of replicates 1.0) was 11.1%.
`Cc1cc(CO)c2cccc(Cc3ccccc3C(=O)NCc3c(C)noc3C)c2n1` gave an inhibition (Thailand/16681/1984, Concentration 49.95 uM, Number of replicates 2.0, Standard deviation 0.3226747127660098 %) of -0.757% and an inhibition (Thailand/16681/1984, Concentration 99.9 uM, Number of replicates 2.0, Standard deviation 0.21847019123152348 %) of 0.39%.
`COc1ccc(F)c(-c2nn(C)cc2NC(=O)c2ccccc2C(F)(F)F)c1` gave an inhibition (Thailand/16681/1984, Concentration 49.5 uM, Number of replicates 2.0, Standard deviation 3.583319549695768 %) of -2.64%, an inhibition (Thailand/16681/1984, Concentration 99.01 uM, Number of replicates 2.0, Standard deviation 4.648656873158677 %) of -2.47% and an inhibition (Thailand/16681/1984, Concentration 198.0 uM, Number of replicates 2.0, Standard deviation 3.7890463989356435 %) of -2.09%.
`COc1ccc(F)cc1-c1ccccc1C(=O)Nc1cnn(C)c1` gave an inhibition (Thailand/16681/1984, Concentration 49.5 uM, Number of replicates 2.0, Standard deviation 2.2581672831644526 %) of -4.25%, an inhibition (Thailand/16681/1984, Concentration 99.01 uM, Number of replicates 2.0, Standard deviation 1.9365380229757554 %) of -2.49% and an inhibition (Thailand/16681/1984, Concentration 198.0 uM, Number of replicates 2.0, Standard deviation 2.756548372009165 %) of -2.95%.
Compound `Cn1cc(NC(=O)c2ccccc2C(F)(F)F)c(-c2ccc(CO)cc2)n1` has an inhibition (Thailand/16681/1984, Concentration 49.5 uM, Number of replicates 2.0, Standard deviation 2.3161186941047496 %) of -4.04%, an inhibition (Thailand/16681/1984, Concentration 99.01 uM, Number of replicates 2.0, Standard deviation 3.5021876776391307 %) of -2.8% and an inhibition (Thailand/16681/1984, Concentration 198.0 uM, Number of replicates 2.0, Standard deviation 4.667974048773386 %) of -3.05%.
Work on `N=C(N)NCCC[C@H](NC(=O)c1nccs1)C(=O)N[C@@H](CCCCN)C(=O)N[C@@H](C(N)=O)c1ccc(OCc2ccc(C(F)(F)F)cc2)cc1` yielded an inhibition (Thailand/16681/1984, Concentration 49.5 uM, Number of replicates 2.0, Standard deviation 0.01715005842126491 %) of 96.2%, an inhibition (Thailand/16681/1984, Concentration 49.5 uM, Number of replicates 2.0, Standard deviation 0.019135343573522066 %) of 96.1% and an inhibition (Thailand/16681/1984, Concentration 49.5 uM, Number of replicates 2.0, Standard deviation 0.03570815875758177 %) of 95.6%. It also gave an inhibition (Thailand/16681/1984, Concentration 49.5 uM, Number of replicates 2.0, Standard deviation 0.054562972907415325 %) of 95.2%, an inhibition (Thailand/16681/1984, Concentration 49.5 uM, Number of replicates 2.0, Standard deviation 0.06140896980473687 %) of 95.7% and an inhibition (Thailand/16681/1984, Concentration 49.5 uM, Number of replicates 2.0, Standard deviation 0.10612104410339795 %) of 97.2%. It also gave an inhibition (Thailand/16681/1984, Concentration 49.5 uM, Number of replicates 2.0, Standard deviation 0.10687631562871318 %) of 95.4%, an inhibition (Thailand/16681/1984, Concentration 49.5 uM, Number of replicates 2.0, Standard deviation 0.10916370939109642 %) of 95.9% and an inhibition (Thailand/16681/1984, Concentration 49.5 uM, Number of replicates 2.0, Standard deviation 0.11089004430610264 %) of 91.3%. The inhibition (Thailand/16681/1984, Concentration 49.5 uM, Number of replicates 2.0, Standard deviation 0.12066541576232535 %) was 96.7%, the inhibition (Thailand/16681/1984, Concentration 49.5 uM, Number of replicates 2.0, Standard deviation 0.12893024416791762 %) was 95% and the inhibition (Thailand/16681/1984, Concentration 49.5 uM, Number of replicates 2.0, Standard deviation 0.18367124536344298 %) was 96.2%. For the same compound, the inhibition (Thailand/16681/1984, Concentration 49.5 uM, Number of replicates 2.0, Standard deviation 0.22697527774705212 %) was 95.7%, the inhibition (Thailand/16681/1984, Concentration 49.5 uM, Number of replicates 2.0, Standard deviation 0.262397512284336 %) was 95.2% and the inhibition (Thailand/16681/1984, Concentration 49.5 uM, Number of replicates 2.0, Standard deviation 0.3581065989316027 %) was 96.5%. For the same compound, the inhibition (Thailand/16681/1984, Concentration 49.5 uM, Number of replicates 2.0, Standard deviation 0.6751965592419794 %) was 94.5%, the inhibition (Thailand/16681/1984, Concentration 49.5 uM, Number of replicates 4.0, Standard deviation 0.3877656068031149 %) was 96.3% and the inhibition (Thailand/16681/1984, Concentration 49.8 uM, Number of replicates 2.0, Standard deviation 0.008615490185202914 %) was 98.3%. The inhibition (Thailand/16681/1984, Concentration 49.95 uM, Number of replicates 2.0, Standard deviation 0.5898131133050937 %) was 90.4%, the inhibition (Thailand/16681/1984, Concentration 50.0 uM, Number of replicates 2.0, Standard deviation 2.607110988642393 %) was 82.5% and the inhibition (Thailand/16681/1984, Concentration 98.52 uM, Number of replicates 2.0, Standard deviation 0.0007930351015809821 %) was 99.7%. For the same compound, the inhibition (Thailand/16681/1984, Concentration 99.01 uM, Number of replicates 2.0, Standard deviation 0.014371738167426778 %) was 98.3%, the inhibition (Thailand/16681/1984, Concentration 99.01 uM, Number of replicates 2.0, Standard deviation 0.015720437319775387 %) was 97.7% and the inhibition (Thailand/16681/1984, Concentration 99.01 uM, Number of replicates 2.0, Standard deviation 0.019361925031116632 %) was 97.6%. The inhibition (Thailand/16681/1984, Concentration 99.01 uM, Number of replicates 2.0, Standard deviation 0.03515249470681415 %) was 98%, the inhibition (Thailand/16681/1984, Concentration 99.01 uM, Number of replicates 2.0, Standard deviation 0.051056355111308946 %) was 98.5% and the inhibition (Thailand/16681/1984, Concentration 99.01 uM, Number of replicates 2.0, Standard deviation 0.05114267185705925 %) was 98.8%. The inhibition (Thailand/16681/1984, Concentration 99.01 uM, Number of replicates 2.0, Standard deviation 0.05214610402640662 %) was 98.2%, the inhibition (Thailand/16681/1984, Concentration 99.01 uM, Number of replicates 2.0, Standard deviation 0.05969881927955883 %) was 97.8% and the inhibition (Thailand/16681/1984, Concentration 99.01 uM, Number of replicates 2.0, Standard deviation 0.06259043026219424 %) was 97.6%. The inhibition (Thailand/16681/1984, Concentration 99.01 uM, Number of replicates 2.0, Standard deviation 0.0932706385798204 %) was 98.3%, the inhibition (Thailand/16681/1984, Concentration 99.01 uM, Number of replicates 2.0, Standard deviation 0.1268262734902538 %) was 98.1% and the inhibition (Thailand/16681/1984, Concentration 99.01 uM, Number of replicates 2.0, Standard deviation 0.1304084184388917 %) was 95.2%. The inhibition (Thailand/16681/1984, Concentration 99.01 uM, Number of replicates 2.0, Standard deviation 0.16720632611157116 %) was 97.6%, the inhibition (Thailand/16681/1984, Concentration 99.01 uM, Number of replicates 2.0, Standard deviation 0.19540492798887588 %) was 98.3% and the inhibition (Thailand/16681/1984, Concentration 99.01 uM, Number of replicates 2.0, Standard deviation 0.2057251739026474 %) was 97.9%. For the same compound, the inhibition (Thailand/16681/1984, Concentration 99.01 uM, Number of replicates 2.0, Standard deviation 0.39058866931676656 %) was 97.1%, the inhibition (Thailand/16681/1984, Concentration 99.01 uM, Number of replicates 4.0, Standard deviation 0.160745991426317 %) was 98.2% and the inhibition (Thailand/16681/1984, Concentration 99.5 uM, Number of replicates 2.0, Standard deviation 0.012726325201561474 %) was 99.3%. It also gave an inhibition (Thailand/16681/1984, Concentration 99.5 uM, Number of replicates 2.0, Standard deviation 0.04880672492519146 %) of 99.4%, an inhibition (Thailand/16681/1984, Concentration 99.9 uM, Number of replicates 2.0, Standard deviation 0.33233565552852545 %) of 95.1% and an inhibition (Thailand/16681/1984, Concentration 100.0 uM, Number of replicates 2.0, Standard deviation 1.0120962127020525 %) of 91.1%. For the same compound, the inhibition (Thailand/16681/1984, Concentration 198.0 uM, Number of replicates 2.0, Standard deviation 0.008588516202155942 %) was 97.6%, the inhibition (Thailand/16681/1984, Concentration 198.0 uM, Number of replicates 2.0, Standard deviation 0.009273655371549035 %) was 99.3% and the inhibition (Thailand/16681/1984, Concentration 198.0 uM, Number of replicates 2.0, Standard deviation 0.015984782353635714 %) was 99.5%. For the same compound, the inhibition (Thailand/16681/1984, Concentration 198.0 uM, Number of replicates 2.0, Standard deviation 0.02043009475977673 %) was 99%, the inhibition (Thailand/16681/1984, Concentration 198.0 uM, Number of replicates 2.0, Standard deviation 0.03091218457183012 %) was 99% and the inhibition (Thailand/16681/1984, Concentration 198.0 uM, Number of replicates 2.0, Standard deviation 0.034661568215359255 %) was 98.9%. It also gave an inhibition (Thailand/16681/1984, Concentration 198.0 uM, Number of replicates 2.0, Standard deviation 0.04180427892619749 %) of 98.9%, an inhibition (Thailand/16681/1984, Concentration 198.0 uM, Number of replicates 2.0, Standard deviation 0.05357033033128675 %) of 99.3% and an inhibition (Thailand/16681/1984, Concentration 198.0 uM, Number of replicates 2.0, Standard deviation 0.055172584924276895 %) of 99.5%. The inhibition (Thailand/16681/1984, Concentration 198.0 uM, Number of replicates 2.0, Standard deviation 0.06522309100757873 %) was 99.1%, the inhibition (Thailand/16681/1984, Concentration 198.0 uM, Number of replicates 2.0, Standard deviation 0.07510635839598934 %) was 99.3% and the inhibition (Thailand/16681/1984, Concentration 198.0 uM, Number of replicates 2.0, Standard deviation 0.08009654525967919 %) was 99.1%. The inhibition (Thailand/16681/1984, Concentration 198.0 uM, Number of replicates 2.0, Standard deviation 0.10986503295031769 %) was 99.2%, the inhibition (Thailand/16681/1984, Concentration 198.0 uM, Number of replicates 2.0, Standard deviation 0.15163694309685882 %) was 99% and the inhibition (Thailand/16681/1984, Concentration 198.0 uM, Number of replicates 2.0, Standard deviation 0.1571827940113163 %) was 98.9%. For the same compound, the inhibition (Thailand/16681/1984, Concentration 198.0 uM, Number of replicates 2.0, Standard deviation 0.24491837126989802 %) was 98.3%, the inhibition (Thailand/16681/1984, Concentration 198.0 uM, Number of replicates 4.0, Standard deviation 0.0821711955101111 %) was 99.2% and the inhibition (Thailand/16681/1984, Concentration 295.6 uM, Number of replicates 2.0, Standard deviation 0.015100035709695026 %) was 100%. For the same compound, the inhibition (Thailand/16681/1984, Concentration 295.6 uM, Number of replicates 2.0, Standard deviation 0.020829309708871917 %) was 99.9%.
In the case of `N#Cc1cccc(NC(=O)[C@@H](NC(=O)c2ccc(Oc3ccc(C(F)(F)F)cc3)cc2)c2ccc(OCc3ccccc3)cc2)c1`, the inhibition (Thailand/16681/1984, Concentration 49.5 uM, Number of replicates 2.0, Standard deviation 0.9263674997821656 %) is reported as -5.09%, the inhibition (Thailand/16681/1984, Concentration 99.01 uM, Number of replicates 2.0, Standard deviation 0.4269393146330484 %) is reported as -4.04% and the inhibition (Thailand/16681/1984, Concentration 198.0 uM, Number of replicates 2.0, Standard deviation 0.9636779131327375 %) is reported as -5.31%.
With `NC(=O)c1cccc(NC(=O)[C@@H](NC(=O)c2ccc(Oc3ccc(C(F)(F)F)cc3)cc2)c2ccc(OCc3ccccc3)cc2)c1` the inhibition (Thailand/16681/1984, Concentration 49.5 uM, Number of replicates 2.0, Standard deviation 0.7362133947681709 %) was 6.2%, the inhibition (Thailand/16681/1984, Concentration 99.01 uM, Number of replicates 2.0, Standard deviation 0.5343411171689955 %) was 12.7% and the inhibition (Thailand/16681/1984, Concentration 198.0 uM, Number of replicates 2.0, Standard deviation 1.7800185360663037 %) was 24.8%.

Reference: ChEMBL document CHEMBL5606460, “ASAP - DENV-2 NS2B-NS3 protease fluorescence single point” (2024)
